BAZ2B inh = qHTS Assay for Inhibitors of BAZ2B; Bromodomain adjacent to zinc finger domain protein 2B (Homo sapiens), Q9UIF8; AlphaScreen BAZ2B-H3K14Ac peptide displacement; Potency, µM (series often up to 114 µM), inactives show at the top dose activity change, negative = inhibition, most hits filed as inhibitors; 360,000 tested, 4.4% active; also: % is scaled to controls: 0 for no effect and ±100 for the full control effect; nearly all actives have a fitted effect of over 60% in size
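Multi-concentration screen (max 110 uM) measuring displacement of acetylated histone H3 peptide from BAZ2B by AlphaScreen, using 50 nM protein, 50 nM peptide and 10 ug/mL streptavidin donor plus Ni-chelate acceptor beads.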
ALOX12 inh = Primary qHTS assay for inhibitors of human arachidonate 12S-lipoxygenase (ALOX12): Round 2; Polyunsaturated fatty acid lipoxygenase ALOX12 (Homo sapiens), P18054; purified 12hLO, xylenol orange hydroperoxide absorbance; Potency, µM (series often up to 108 µM), for the others: at the highest dose activity change, negative = inhibition, most hits filed as inhibitors; 580,000 tested, 1.1% active; also: % is scaled to controls: 0 for no effect and ±100 for the full control effect
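Hydroperoxide product was detected by ferrous iron/xylenol orange as the 573 to 405 nm absorbance ratio. Arachidonic acid at 40 uM (final) was turned over for 30 min at room temperature by 150 nM human 12hLO, pH 7.0 Hepes buffer, after 15 min compound preincubation.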
G9a block = qHTS Assay for Inhibitors of Histone Lysine Methyltransferase G9a | Histone-lysine N-methyltransferase EHMT2 (Homo sapiens), Q96KQ7 | G9a H3K9 monomethylation, AlphaScreen, 2 h | Potency, µM (highest dose often 102 µM), for the others: at the top dose activity, negative = inhibition, usual class: inhibitors | 350,000 tested, 8.8% active | AID 504332, 2011; also: % is scaled to controls: 0 for no effect and ±100 for the full control effect; nearly all actives have a fitted effect of over 75% in size
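Chemiluminescent proximity detection of H3K9 monomethylation, read after 10 min bead incubation in the dark. Reaction: 20 nM G9a, 500 nM biotin-H3K9 peptide, 20 uM SAM cofactor, 2 h, room temperature, following 15 min enzyme-compound preincubation.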
PLK1 PBD inh = qHTS for Inhibitors of PLK1-PDB (polo-like kinase 1 - polo-box domain): Primary Screen; Serine/threonine-protein kinase PLK1 (Homo sapiens), P53350; Plk1 PBD binding of FITC phosphopeptide, fluorescence polarization; Potency, µM, inactives show max response, negative = inhibition, actives largely listed as inhibitors; 360,000 tested, 2.8% active; AID 720504, 2013; also: series mostly up to about 57 µM; % is scaled to controls: 0 for no effect and ±100 for the full control effect; nearly all actives have a fitted effect of over 65% in size
HP1b binding inh = HTS for Inhibitors of HP1-beta Chromodomain Interactions with Methylated Histone Tails; Chromobox protein homolog 1 (Homo sapiens), P83916; AlphaScreen HP1-beta / biotin-H3K9me3 peptide binding; Potency, µM (series often up to 114 µM), for the others: top-dose activity change, negative = inhibition, hits mostly inhibitors; 390,000 tested, 0.56% active; also: nearly all actives have a fitted effect of over 70% in size
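HP1-beta protein (50 nM final) preincubated 30 min at room temperature with biotinylated H3(1-18)K9me3 peptide (50 nM) in PBS pH 7.4, 0.01% Tween-20, then compound added for 30 min. AlphaScreen streptavidin donor/nickel chelate acceptor beads (10 ug/mL final), 30 min dark, luminescence read.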
JMJD2A Tudor = qHTS Assay for Inhibitors of JMJD2A-Tudor Domain; AID 504339, 2011; AlphaScreen JMJD2A-Tudor / H3K4me3 peptide binding; 390,000 tested, 4.4% active; Potency, µM (series often up to 114 µM), inactives show at the top dose activity change, negative = inhibition, actives largely listed as inhibitors; also: % is scaled to controls: 0 for no effect and ±100 for the full control effect; nearly all actives have a fitted effect of over 50% in size
* hit, by the source's call; ? = inconclusive; nt = not tested or not shown; [ ] = dose if it differs, or a comment. This is a sample that favours compounds with a hit; in the whole collection about 9% have one here. Calls follow the shape of the dose curve; as a rule, active = well fitted curve in the direction sought with a large enough effect; inconclusive = small, poorly fitted or top-dose-only effect, or another doubt; inactive = no such curve, though single readings can be large; an effect the other way counts as inactive or inconclusive. Potency is read from the fitted curve at half-maximal effect.

SMILES	BAZ2B inh	ALOX12 inh	G9a block	PLK1 PBD inh	HP1b binding inh	JMJD2A Tudor
CCSc1ccccc1C(=O)NCc1ccco1	0%	-4%	10µM*	-8%	5%	-23%
O=C(CCCN1C(=O)c2cccc3cccc(c23)C1=O)OCC(=O)N1CCCCC1	nt	2%	nt	-1%	nt	nt
COC(=O)c1[nH]c(C)c(/C(O)=C2\C(=O)C(=O)N(CCN(C)C)C2c2cccc(OC)c2OC)c1C (stereo not drawn)	4%	0%	-20%[59 µM]	-8%	20%	-24%
CCN(CC)c1ccc(NC(=O)Nc2cccc3ccccc23)cc1	?	nt	3.2µM*	1%	-10%	-24%
O=C(COc1ncnc2ccc(Br)cc12)N1CCOCC1	-22%	-29%	1.1µM*	1%	20%	-13%
CN1CCN(CC(=O)N(Cc2c(C#N)c3ccccc3n2C)c2ccccc2)CC1	3%	-1%	-9%[59 µM]	-6%	4%	-22%
COC(=O)[C@H](C)NC(=O)NCCC1=CCCCC1	-12%	0%	8%	30µM*	7%	71µM*
CC(=O)C1=C(C)NC(SCC(=O)c2ccc(F)cc2)=C(C#N)C1c1ccco1 (stereo not drawn)	-5%	-20%	?	-9%	35%	-24%
O=C(NCCc1c[nH]c2ccccc12)c1coc(COc2ccc3c(c2)OCO3)n1	nt	3%	nt	nt	nt	nt
CCOC(=O)c1c(C)n(C)c2ccc(O)cc12	nt	?	7%[12.7 µM]	nt	nt	nt
CC(=O)Nc1ccc(S(=O)(=O)Nc2nnc(CC(C)(C)C)s2)cc1	?	-19%	?	27µM*	?	-30%
O=C(COc1cc(O)c2c(=O)cc(-c3ccccc3)oc2c1)NCC(O)CO (stereo not drawn)	nt	-1%	nt	nt	nt	nt
COc1ccc(/C=C(/C#N)C(=O)Nc2ccccc2C(=O)O)cc1OC	nt	1%	nt	nt	nt	nt
Cc1ccc(NC(=O)CN2C(=O)C3C4C=CC(C4)C3C2=O)cc1S(=O)(=O)N(C)C (stereo not drawn)	8%	?	-3%[59 µM]	3%	15%	-11%
Cc1cc(-c2nnc(SCC(=O)Nc3cccc(Cl)c3)n2N)n[nH]1	56µM*	-20%	3%	-5%	45%	-2%
Cc1cc(C(=O)CSc2nc(N)cc(N)n2)c(C)n1CCc1ccc(F)cc1	?	20%	?	-7%	?	?
COc1ccccc1-n1c(SCC(=O)NCc2ccc3c(c2)OCO3)nc2cc([N+](=O)[O-])ccc21	-37%	?	?	?	?	50µM*
O=[S+]([O-])(c1cccc(C(F)(F)F)c1)N1CCCC2(CC(c3cccnc3)=NO2)C1 (stereo not drawn)	nt	8%[6.33 µM]	nt	nt	nt	nt
Cc1cc(-c2cccc([N+](=O)[O-])c2)nc2ccccc12	-7%	-27%	13µM*	-13%	26%	-4%
Cc1cccc(-n2c(SCC(N)=O)nnc2-c2ccccn2)c1C	18µM*	0%	-37%	-1%	13%	79µM*
Cc1ccc(C(=O)c2cc(C)sc2NC(=O)CN2CCN(C(=O)c3ccco3)CC2)cc1	?	?	32µM*	-20%	?	?
O=C1C=CC(=O)c2c(O)c(CO)c(CO)c(O)c21	nt	?	nt	9.5µM*	3.2µM*	2.2µM*
CC1CCCC(NC(=O)C2CCC(CNc3c(N4CCCC4)c(=O)c3=O)CC2)C1C (stereo not drawn)	-1%	14%	6%	-5%	36%	-6%
COCC(C)n1c(C)cc(C(=O)COC(=O)c2nc3nc(C)cc(C)n3n2)c1C (stereo not drawn)	-10%	-30%	56µM*	-5%	15%	-15%

Screening results as filed in PubChem BioAssay.
